Screening data deposited in PubChem BioAssay by National Center for Advancing Translational Sciences (NCATS).
This is a sample that favours compounds with a hit; in the whole collection about 10% have one here.
GPT2 inhibitor = inhibitors of human GPT2 alanine aminotransferase; AID 1671188; Recombinant GPT2, coupled pyruvate oxidase/HRP Amplex Red fluorescence; Potency, µM (doses to about 57.7 µM), inactives show top-dose activity change, negative = inhibition, most hits filed as inhibitors; 100,000 tested, 0.25% active; further: nearly all actives have a fitted effect of over 60% in size
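GPT2 10ng/uL, a-KG 250uM, L-Ala 2mM, HEPES pH7.5 + 0.0001% Tween; 30 min RT. Then Amplex mix (PO/HRP/ThPP), 30 min RT dark, fluorescence. AOA 50uM used as positive control.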
Luciferase inh = Photinus pyralis luciferase inhibition. purified P. pyralis luciferase, luminescence, biochemical. Potency, µM (series often up to 115 µM), usual class: inhibitors. 76,000 tested, 2.5% active. AID 1347043; further: nearly all actives have a fitted effect of over 65% in size
Target sequence (P08659 whole entry, looked up): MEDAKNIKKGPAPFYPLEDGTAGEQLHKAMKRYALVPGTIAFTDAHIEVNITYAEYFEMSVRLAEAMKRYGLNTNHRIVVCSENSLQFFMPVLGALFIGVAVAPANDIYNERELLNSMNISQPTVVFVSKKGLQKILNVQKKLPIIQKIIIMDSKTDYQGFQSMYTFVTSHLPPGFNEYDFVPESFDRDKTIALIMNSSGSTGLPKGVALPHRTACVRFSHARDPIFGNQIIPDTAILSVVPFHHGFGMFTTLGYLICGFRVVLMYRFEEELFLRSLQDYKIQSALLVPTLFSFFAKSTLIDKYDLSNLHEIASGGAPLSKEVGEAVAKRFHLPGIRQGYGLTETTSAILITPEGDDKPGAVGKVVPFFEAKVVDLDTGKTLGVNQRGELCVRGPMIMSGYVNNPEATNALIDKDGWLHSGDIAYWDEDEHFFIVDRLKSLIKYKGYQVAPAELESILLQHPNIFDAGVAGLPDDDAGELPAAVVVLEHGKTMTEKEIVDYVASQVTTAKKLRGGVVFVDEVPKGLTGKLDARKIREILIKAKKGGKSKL
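Biochemical qHTS: compound (6-point titration) added to 10uM D-luciferin plus 10uM ATP in Tris acetate pH 7.5 buffer with Mg, Tween-20 and BSA, then purified enzyme at 10nM; light output imaged.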
3T3 cytotox = NIH 3T3 cell cytotoxicity; Potency, µM (titrated, usually from 96.7 µM), for the others: at the top dose activity change, negative = cytotoxicity, actives largely listed as inhibitors; 94,000 tested, 4.3% active; AID 1345082; NIH 3T3 viability, CellTiter-Glo ATP luminescence, 48-72 h; further: nearly all actives have a fitted effect of over 55% in size
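First NIH 3T3 cells are plated at 400 cells/well; next compound is pinned in; then plates incubate 48 or 72 hr at 37 °C; finally CellTiter-Glo is added and luminescence read after 10 min.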
NPR1 antag = blocks ANP-stimulated signaling of human Npr1 receptor; Potency, µM (highest dose often 46.3 µM), without a hit: at the top dose activity change, negative = inhibition, hits mostly inhibitors; P16066; 76,000 tested, 1.6% active; AID 1347048; HEK293 hNpr1 GloSensor cGMP, ANP-stimulated luminescence; calls by dose curve; further: nearly all actives have a fitted effect of over 60% in size
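Compound pre-incubated 30 min at room temperature on GloSensor-loaded HEK293 cells stably carrying hNpr1 and the pGS-40F cGMP biosensor. Stimulation uses hNppA at 0.1 nM final; luminescence is taken at baseline and 20 min post-agonist.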
HEK293 tox = cytotoxic compounds in HEK 293 cells; 94,000 tested, 6.6% active; Potency, µM (titrated, usually from 115 µM), for inactives: at the highest dose activity change, negative = cytotoxicity, hits mostly inhibitors; AID 1345083; HEK 293 viability, ATP luminescence (CellTiter-Glo), 48-72 h; further: nearly all actives have a fitted effect of over 60% in size
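Pintool-delivered compounds were incubated with HEK 293 cells (250 cells/well) at 37 degree Celsius for 48 or 72 hr. ATP-dependent luminescence (CellTiter-Glo) then reported remaining viable cells.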
* = called active by the depositor; i = inactive; ? = inconclusive; nt = no result given; ! = a repeat was not active; [ ] = another dose, or the depositor's remark. Unless noted, the call rests on the fitted dose curve; in most records, active means well fitted curve in the direction sought with a large enough effect; inconclusive means small, poorly fitted or top-dose-only effect, or another doubt; inactive means no such curve, though single readings can be large; an effect the other way counts as inactive or inconclusive. On the % scale 0 is the no-effect control and ±100 the full control effect; potency means the concentration at half of the fitted maximal effect.

SMILES | GPT2 inhibitor | Luciferase inh | 3T3 cytotox | NPR1 antag | HEK293 tox
N#Cc1ccc(CN2CCC(c3nc4ccncc4[nH]3)C2)cc1 (centres undefined) | -2% | i | ? | -5%[70.6 µM] | ?
Cc1ncccc1C(=O)N1CCCCCCN(C)C(=O)[C@@H]2CCC[C@@H]21 | 3% | i | 0% | -2% | 0%
Cc1cccc2c1nc1n2[C@@H](CNCc2nc3ccccc3n2C)COC1 | 5%[88.5 µM] | i | 100µM* | ? | ?
COC1CN(c2cccc(F)c2)C12CCN(C(=O)CC1CCCCC1)CC2 (centres undefined) | i | i | ? | -2% | 45µM*
Cc1cc(S(=O)(=O)N[C@@H]2CN(C)C[C@H]2CN(C)C)ccc1F | i | i | -10% | 1% | 4%
O=[S+]([O-])(NC1CCN(Cc2cccc(-c3ccc(F)c(F)c3)c2)CC1)c1cccc(C(F)(F)F)c1 | -13% | nt | 14µM* | nt | 22µM*
O=C(NC1CCCN(c2cc(-c3ccc(F)cc3)[nH]n2)C1)c1ccc(C(F)(F)F)cc1 (centres undefined) | -9% | i | -17% | -7% | ?
CN1C[C@@H](NC(=O)COc2ccccc2)C[C@H]1c1nc(-c2ccncc2)no1 | 2%[88.5 µM] | i | -14%[138 µM] | -1%[70.6 µM] | -23%[172 µM]
CCCCn1c(=O)[nH]c2cccnc21 | ? | i | -12%[174 µM] | 13%[70.6 µM] | 1%[230 µM]
OCc1ccc(CN2C[C@H](O)C[C@H]2c2nc(-c3ccccc3)no2)o1 | i | 45µM* | -14%[174 µM] | 4%[70.6 µM] | -8%[172 µM]
Cn1cccc1C(=O)N1CCC(n2cc(-c3nc(-c4ccccc4)no3)nn2)C1 (centres undefined) | i | ? | ? | 18µM* | 45µM*
O=C(NC1CCN(C(=O)c2ccc(-c3cccs3)cc2)CC1)c1ccncc1 | i | nt | ? | nt | ?
COc1ccc(C(=O)NC2CCN(Cc3cccc(-c4ccccc4OC)c3)CC2)cc1 | nt | nt | ? | nt | 22µM*
O=C(NC[C@H]1COCc2nc3cc(F)ccc3n21)C1CC1 | -1%[88.5 µM] | i | 79µM* | 4%[70.6 µM] | -7%[230 µM]
COc1ccc(NC(=O)O[C@@H]2CO[C@H]3[C@@H]2OC[C@@H]3NS(=O)(=O)c2ccc(NC(C)=O)cc2)cc1 | 0% | 45µM* | ? | -1% | -6%
O=C(c1nc(-c2ccc(Cl)cc2)c2ccccn12)N1CCCC1 | i | 45µM* | ? | 0%[70.6 µM] | ?
COc1ccc(-c2noc([C@@H]3CCCN3C(=O)c3cc(F)cc(F)c3)n2)cc1OC | i | i | ? | -6% | ?
COc1ccccc1Cn1c(=O)c(C(=O)N2CCN(C(=O)C3CC3)CC2)nc2cccnc21 | i | nt | -2% | nt | i
CC(C)CNC(=O)C1Cn2cccc2C(=O)N1Cc1cccnc1 (centres undefined) | i | i | i | -1% | i
O=C(C1CCCN1C(=O)c1ccccc1)N1CCC(N2CCOCC2=O)CC1 (centres undefined) | 4% | nt | -14% | nt | -15%
COc1ccc(S(=O)(=O)NC[C@H]2Cn3c(-c4ccc(F)cc4)cnc3CO2)cc1 | -6%[88.5 µM] | i | ? | -28%[70.6 µM] | ?
CC(=O)N1CCN(Cc2ccccc2-c2cccnc2)CC1 | 0%[88.5 µM] | nt | -13%[138 µM] | nt | -1%[172 µM]
C[C@@H](Nc1ccc(-c2nc(CCCc3ccccc3)no2)cn1)C(N)=O | 4% | i | -8% | 8% | -6%
Cc1ccc(Nc2ccnc(N3CCCC(C(=O)NCCc4ccccc4)C3)n2)cc1 (centres undefined) | i | nt | 28µM* | nt | ?
COc1ccc(-c2[nH]nc3ncc(-c4ccc(OC)nc4)nc23)c(C)c1 | 4%[88.5 µM] | i | ? | 4%[70.6 µM] | 22µM*
SMILES | GPT2 inhibitor | Luciferase inh | 3T3 cytotox | NPR1 antag | HEK293 tox
O=C1NC(C(=O)N2CCN(c3ccccn3)CC2)Cn2cccc21 (centres undefined) | -1% | nt | -23% | nt | -10%
COc1ccccc1NC(=O)c1cc2c(n1C)CCN(Cc1cccc(C)c1)C2 | i | 32µM* | ? | 0% | ?
Cc1noc2c(NC3CCC(O)CC3)cc(-c3cccnc3)nc12 (centres undefined) | -33%[88.5 µM] | i | 25µM* | 8%[70.6 µM] | -18%[172 µM]
CCCC(=O)N1Cc2ccccc2CC2(CCCN(CC3CCNC3)C2)C1 (centres undefined) | i | nt | -5% | nt | ?
O=C1NC2(CCCN(Cc3ccc(OC(F)(F)F)cc3)C2)COc2ccccc21 (centres undefined) | i | i | ? | -7% | ?
OC[C@@H]1CN(CC2CC2)C[C@H]1c1nc(-c2ccncc2)no1 | i | 35µM* | -11% | 0% | -3%
CC(C)(C)CC(=O)N1CCN2C(=O)c3cc(-c4ccc(Cl)cc4)ccc3NC(=O)[C@H]2C1 | -24% | i | ? | -14% | 40µM*
COc1cccc(CN2Cc3nc(-c4cc5ccccc5o4)ccc3OCC2=O)c1 | -9%[88.5 µM] | i | ? | -15%[70.6 µM] | 79µM*
Cc1oc(C(O)c2ccccc2F)nc1C(=O)Nc1ccc(C(N)=O)cc1 (centres undefined) | -2%[88.5 µM] | i | ? | ? | ?
CC(C)CCN1CCC2(Cc3ccccc3NC2=O)C1 (centres undefined) | 3%[88.5 µM] | i | ? | 0%[70.6 µM] | ?
O=C(NC1CCN(c2nccc(Nc3ccccc3Cl)n2)CC1)c1ccc(F)cc1 | -2% | nt | ? | nt | ?
O=C(c1ccc(C(F)(F)F)cc1)N1CCC(C(=O)N2CCC(c3ccccc3)CC2)CC1 | i | nt | ? | nt | 45µM*
Cc1ccc(Nc2ccnc(N3CCC(NC(=O)C4CC4)CC3)n2)cc1 | i | nt | ? | nt | 45µM*
Cc1ccc(Nc2ccnc(N3CCCC(C(=O)NCCCc4ccccc4)C3)n2)cc1 (centres undefined) | i | nt | ? | nt | 5µM*
COc1cccc(-c2ccc(C(=O)N3CCC(NC(=O)Nc4ccccc4F)CC3)cc2)c1 | i | nt | ? | nt | 16µM*
CNC(=O)[C@@H]1C[C@H](Oc2cccnc2)CN1C(=O)C(C)C | -19% | i | -22% | -10% | -15%
O=C(OCc1ccccc1)N1CCOCC12CCN(Cc1cccs1)CC2 | -11%[88.5 µM] | i | 28µM* | 3%[70.6 µM] | ?
Cn1c(C(=O)N2CCc3c(n(Cc4cccnc4)n(-c4ccccc4)c3=O)C2)cc2ccccc21 | -19% | i | 28µM* | 3% | 1%
COc1cccc(C(=O)Nc2cccc(-c3nnc4n3CCCC4)c2)c1 | 4% | i | -16% | -5% | -23%
